Sampled rows, rich in hits. Any-hit rate of the full collection: about 2.9%.
Shn3 3UTR inh: reduces Shn3 3'UTR luciferase signal in osteoblasts; hit rate 0.52% among 360,000; inhibition, % at 12.5 µM; AID 588674; Clone20 osteoblast Shn3 3'UTR firefly luciferase, 24 h;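 active means mean inhibition of at least 75% with every replicate also reaching 75%; inconclusive means mean inhibition at least 75% but some replicate below; inactive means mean inhibition below 75%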;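 further: 0% = median of neutral control wells and 100% = pilot-screen positive control compound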
EBV LMP1 NFkB: inhibitors of Epstein-Barr LMP1-induced NF-kappaB reporter. LMP1-induced NF-kappaB luciferase reporter cells, luminescence. inhibition, % at 12.5 µM. hit rate 0.69% among 350,000. AID 504558; in the data active means inhibition above about 41%; inconclusive means no clear call, values can overlap the other calls;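 further: 0% = neutral control wells and 100% = reference inhibitor control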
KKLEB tox: CF airway cell cytotoxicity counter-screen | KKLEB CF airway cells viability, ATPlite luminescence, overnight; hits give low values; cells stimulated with P. aeruginosa culture filtrate | hit rate 0.36% among 360,000 | AID 602141 | activity change (cytotoxicity), % at 5 µM;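 active means corrected activity change at or below -50% at 5 µM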
Peg3 promoter: Peg3 promoter activity inhibition; HeLa PEG-Prom luciferase reporter, luminescence, overnight; inhibition, % at 20 µM; hit rate 1.7% among 360,000;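 active means inhibition of at least 50% at 20 µM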
TRPM1 prom inh: MITF TRPM1 promoter inhibition in SK-MEL-5 cells; SK-MEL-5 TRPM1 promoter luciferase, 24 h; inhibition, % at 12.5 µM; hit rate 0.83% among 330,000;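 active means mean inhibition across replicates of 60% or more, whatever share of single replicates reaches that level; inconclusive means some that reach 60%, reason not given; inactive means mean inhibition across replicates below 60%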
CF NFkB block: inhibitors of cystic fibrosis induced NF-kB | hit rate 0.86% among 360,000 | inhibition, % at 5 µM | KKLEB NF-kB-GFP reporter, PAF-induced, GFP fluorescence overnight;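 active means at least 50% inhibition at 5 µM, scaled per plate between neutral and stimulator controls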;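 further: PAF is a Pseudomonas aeruginosa culture filtrate used as stimulus; plate controls were PAF-stimulated DMSO wells for no effect and unstimulated DMSO wells for full effect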
The depositor's hits bear a star; ? = inconclusive; / = not tested or not shown.

SMILES | Shn3 3UTR inh | EBV LMP1 NFkB | KKLEB tox | Peg3 promoter | TRPM1 prom inh | CF NFkB block
Cc1cc(NC(=S)N(CCN2CCCCC2)Cc2ccco2)ccc1Cl | 17 | 1 | -6 | 7 | -4 | 8
O=C1c2cccnc2C(=O)N1Cc1ccc(F)cc1S(=O)(=O)NCc1ccco1 | 12 | 72* | 5 | 13 | 3 | -8
O=S(=O)(c1cnc(Cl)c(Cl)c1)N1CCCc2ccccc21 | -35 | -4 | 14 | 52* | -5 | -8
Cc1ccccc1-n1nnnc1SCC(N)=O | 13 | -4 | 9 | 12 | 5 | -8
CC12CCC(O)CC1=CCC1C2CCC2(C)C(c3ccn[nH]3)CCC12 (stereo not drawn) | 27 | 2 | -3 | 46 | 6 | -5
Cn1c(/C(C#N)=C/c2ccc(-c3ccc(S(N)(=O)=O)cc3)o2)nc2ccccc21 | 28 | -33 | -6 | 72* | 57 | -148
Nc1cc2nc3ccccc3oc-2cc1=O | 28 | -13 | 0 | -37 | 88* | 53*
Nc1cccc(-c2nc3cc(S(=O)(=O)c4ccc5oc(-c6cccc(N)c6)nc5c4)ccc3o2)c1 | 46 | 14 | 9 | 73* | 55 | -10
CCNC(=O)C1CCCN(Cc2cc(-c3ccccc3)on2)CC1 (stereo not drawn) | -12 | / | 4 | -10 | / | 3
CCOc1ccccc1NC(=O)c1oc2ccccc2c1NC(=O)C1CC1 | -4 | 18 | -7 | 5 | 6 | -4
O=C1Nc2cccc3c2N(CCC3)C2=C1CCC2 | 6 | -13 | 12 | -10 | / | -23
O=C(CCc1ccccc1)N1CCN(C(=O)CCc2ccccc2)CC1 | 0 | 9 | 9 | 19 | 4 | 1
CCCC(=O)NCCCc1nc2ccccc2n1C | 14 | 92* | 11 | -2 | -6 | -3
COC(=O)CCn1nnc(-c2ccc(C(C)C)cc2)n1 | 70 | ? | 10 | 8 | 68* | -6
Cc1onc(-c2ccccc2)c1-c1csc(N/N=C/c2ccccc2Cl)n1 | 4 | 8 | -8 | 16 | -2 | -1
CCc1nc2ccc(C(=O)NCCCn3ccnc3)cn2c1N(C)Cc1ccc(Cl)cc1 | -34 | / | -17 | 3 | / | 9
CCC/C=C/c1ccc(CN2C(C)C(=O)N(Cc3cn(CCC4OCCCO4)nn3)CCS2(=O)=O)cc1 (stereo not drawn) | -30 | -2 | 12 | 8 | / | -3
CC1CCN(Cc2ccc(-c3nnn(CC(=O)Nc4ccccc4Cl)n3)cc2)CC1 | 87* | 7 | 0 | 8 | -12 | 11
O=[N+]([O-])c1ccc(/C=N/Nc2ncccc2[N+](=O)[O-])s1 | -26 | -26 | -1 | -60 | 9 | -5
O=C(Nc1ccc(C(=O)N2CCCCC2)cc1)C1CC1 | 6 | -1 | 2 | -15 | 1 | 5
COc1cccc(/C=N\NC(=O)c2ccc(Cn3cc(Br)c([N+](=O)[O-])n3)o2)c1O | 89* | 15 | -13 | 34 | 49 | 22
COC(=O)C1(NC(=O)CNC(=O)OCc2ccccc2)CCCC1 | 3 | -1 | 9 | 0 | -5 | 6
CCCCCn1c(=NC(=O)c2cccnc2)c(C#N)cc2c(=O)n3cccc(C)c3nc21 | -9 | -2 | 1 | 56* | 14 | -46
CC1(C(=O)NCc2cccnc2)CCN1C(=O)c1cccc(F)c1 (stereo not drawn) | -17 | / | 6 | 3 | / | 17
COc1cc(NC(=O)COc2cc(O)c3c(c2)OC(C)(C)CC3=O)cc(OC)c1OC | 86* | 20 | -4 | 16 | 72* | 3
SMILES | Shn3 3UTR inh | EBV LMP1 NFkB | KKLEB tox | Peg3 promoter | TRPM1 prom inh | CF NFkB block
COC(=O)C1=C(C)N(Cc2ccccc2)C(=O)N[C@H]1c1cccc(C(F)(F)F)c1 | -37 | 1 | -13 | 25 | / | 24
CCOC(=O)c1ccc(NC(=O)c2nc[nH]c2C(=O)NCCNC(=O)c2[nH]cnc2C(=O)Nc2ccc(C(=O)OCC)cc2)cc1 | 88* | 4 | -50* | 91* | 100* | 76*
CCCCCCCCCCOC(=O)Cn1c(COc2cccc(C)c2)[n+](C)c2ccccc21 | 59 | -4 | -28 | 46 | 47 | 24
CCOC(=O)c1c[nH]c2nc(C)ccc2c1=O | -8 | -1 | 3 | -30 | 2 | 12
CCc1cc[n+](C2=C([O-])c3ccccc3C(=O)/C2=N\S(=O)(=O)c2cccs2)cc1 | 59 | 3 | -25 | -20 | 97* | 74*
C[C@]12CC[C@H]3[C@@H](CCC4=CC(=O)CC[C@@]43C)[C@@H]1CC[C@@H]2C(=O)CO | 4 | 66* | 3 | 31 | 6 | 29
CC[n+]1c(/C=C/c2ccc(OC)c(OC)c2)ccc2ccccc21 | -108 | -48 | -5 | -295 | -74 | -10
